Only a selection was taken, and hits are over-represented in it overall.
12-LOX inh – blocks human arachidonate 12S-lipoxygenase. purified 12hLO, xylenol orange hydroperoxide absorbance. hit rate 1.1% among 580,000. Potency, µM (doses to about 108 µM), usual class: inhibitors. AID 1671190. P18054
Target sequence (P18054 whole entry, looked up): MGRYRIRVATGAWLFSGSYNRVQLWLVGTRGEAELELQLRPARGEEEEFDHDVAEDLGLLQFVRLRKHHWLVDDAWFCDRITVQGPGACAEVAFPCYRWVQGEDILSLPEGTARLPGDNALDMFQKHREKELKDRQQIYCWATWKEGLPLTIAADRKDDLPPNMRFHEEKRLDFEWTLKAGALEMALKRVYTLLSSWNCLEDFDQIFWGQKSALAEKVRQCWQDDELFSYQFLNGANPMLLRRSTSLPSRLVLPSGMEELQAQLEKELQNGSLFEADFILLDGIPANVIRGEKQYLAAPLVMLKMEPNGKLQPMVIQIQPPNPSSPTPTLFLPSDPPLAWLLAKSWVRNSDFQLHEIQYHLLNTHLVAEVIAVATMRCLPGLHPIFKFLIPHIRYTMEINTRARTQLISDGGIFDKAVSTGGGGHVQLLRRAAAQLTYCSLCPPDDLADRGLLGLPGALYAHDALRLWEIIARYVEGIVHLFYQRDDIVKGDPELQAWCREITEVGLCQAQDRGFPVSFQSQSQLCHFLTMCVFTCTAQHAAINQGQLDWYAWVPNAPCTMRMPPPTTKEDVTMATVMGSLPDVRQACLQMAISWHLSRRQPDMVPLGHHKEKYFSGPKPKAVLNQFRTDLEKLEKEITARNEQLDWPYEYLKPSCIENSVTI
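Purified human 12hLO at 150 nM in 25 mM Hepes, 0.01% Triton X-100, pH 7.0, preincubated 15 min at room temperature with compound. Reaction started with 40 uM arachidonic acid, 30 min at room temperature. Hydroperoxide measured by Fe-xylenol orange, 573/405 nm absorbance ratio.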
DT40 TDP1 no CPT – qHTS for Inhibitors of human tyrosyl-DNA phosphodiesterase 1 (TDP1): qHTS in cells in absence of CPT. hit rate 15% among 420,000. DT40 Tdp1-/- hTDP1 cells, no CPT, ATP luminescence, 48 h. Potency, µM (titrated, usually from 46.2 µM), actives largely listed as inhibitors; also: nearly all actives have a fitted effect of over 55% in size
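Chicken DT40 Tdp1-/- cells complemented with human TDP1, screened without camptothecin (DMSO vehicle only), 400 cells/well. Compounds pin-transferred, cells incubated at 37 °C for at least 48 hr. Growth read as ATP-dependent luminescence (CellTiter-Glo, 30 min at RT).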
DT40 TDP1 CPT – growth inhibition of DT40 Tdp1-/-;hTDP1 cells with camptothecin (screen for TDP1 inhibitors); chicken DT40 Tdp1-/-;hTDP1 cells + 20 nM CPT, ATP luminescence, 48 h; Potency, µM (series often up to 46.2 µM), actives largely listed as inhibitors; hit rate 12% among 420,000; AID 686979; also: nearly all actives have a fitted effect of over 55% in size
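Cell growth measured by CellTiter-Glo luminescence after a minimum 48 h, 37 C compound exposure with 20 nM CPT in Tdp1-knockout DT40 cells stably expressing hTDP1, seeded 400/well; qHTS titration format.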
HT1080 IDH1KD tx – kills HT-1080 cells with IDH1 knockdown. HT-1080 IDH1 knockdown viability, ATP luminescence, 48 h. Potency, µM (top dose mostly 46.1 µM), most hits filed as cytotoxic. hit rate 2% among 360,000. AID 686971
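CellTiter-Glo luminescence after 48 h compound exposure at 37 degrees C of IDH1-knockdown HT-1080 cells in 5% FBS RPMI. %Activity scaled between DMSO wells and cell-free media wells, with curves fitted and assigned curve classes.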
IL-1B inflam inh – inhibitors of inflammasome signaling (IL-1 beta secretion); THP-1 LPS/ATP IL-1B secretion, AlphaLISA, 16 h; active compounds read low; hit rate 4.7% among 360,000; AID 743279; activity change, % at 57.5 µM; in the data active = activity change below about -50%; inconclusive = mostly about -30% to -49%
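Secreted IL-1B measured by AlphaLISA bead assay after 16 h compound exposure of THP-1 cells; compounds (final up to 57.5 uM) added 1 h before LPS (250 ng/mL) and ATP (1.25 mM) stimulation; lower signal means less secretion.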
HT1080-NT tox – kills 2HG-producing HT-1080-NT fibrosarcoma cells. Potency, µM (top dose mostly 46.1 µM), hits mostly cytotoxic. HT-1080-NT fibrosarcoma viability, CellTiter-Glo ATP luminescence, 48 h. hit rate 1.6% among 360,000;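 also: NT is the 2HG producing partner of a matched IDH1 knockdown line; nearly all actives have a fitted effect of over 55% in size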
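Fibrosarcoma NT cells, 750 per well in 5% FBS RPMI, were exposed to compound for 48 hours. Viability: CellTiter-Glo luminescence.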
Numbers stand for hits. Unless noted, calls follow the shape of the dose curve; as a rule, active = well fitted curve in the direction sought with a large enough effect; inconclusive = small, poorly fitted or top-dose-only effect, or another doubt; inactive = no such curve, though single readings can be large; an effect the other way counts as inactive or inconclusive.

COc1cccc(C2Nc3ccccc3C(=O)N2Cc2ccccc2)c1 (configuration not stated) was read as 12-LOX inh inactive, DT40 TDP1 no CPT inconclusive, DT40 TDP1 CPT inactive, HT1080 IDH1KD tx inactive, IL-1B inflam inh inconclusive and HT1080-NT tox inactive.
`c1cncc(CN2CCOC[C@H]3CCNC[C@H]32)c1` gave 12-LOX inh inactive.
Screening COC(=O)[C@]12OC[C@]34C([C@@H](O)[C@@H]1O)[C@]1(C)CC(=O)C(O)=C(C)[C@@H]1C[C@H]3OC(=O)[C@H](O)[C@@H]24 (some centres not stated) returned 12-LOX inh inactive, DT40 TDP1 no CPT 1.5µM, DT40 TDP1 CPT 2.9µM, HT1080 IDH1KD tx inconclusive, IL-1B inflam inh inactive and HT1080-NT tox inconclusive.
`Nc1cccc(-c2cn(C[C@H]3CC4CCN3C[C@@H]4C(=O)NC3CCCCC3)nn2)c1` (some centres not stated) gave 12-LOX inh inactive.
`COC(=O)[C@H](Cc1ccccc1)N(Cc1ccccc1)S(=O)(=O)N(Cc1ccccc1)[C@@H](Cc1ccccc1)C(=O)OC` gave 12-LOX inh inactive, DT40 TDP1 no CPT 12µM, DT40 TDP1 CPT 23µM, HT1080 IDH1KD tx inactive, IL-1B inflam inh inactive and HT1080-NT tox inactive.
For CC[C@H]1CN2CC[C@H]1C[C@@H]2CNC(=O)Nc1ccc(C(C)=O)cc1 the results were 12-LOX inh inactive.
CCOc1ccc(-c2cc(C(=O)N3CCN(c4cccc(C(F)(F)F)c4)CC3)c3ccccc3n2)cc1 was read as 12-LOX inh inactive, DT40 TDP1 no CPT 4.6µM and DT40 TDP1 CPT 5.2µM.
`Cn1nc(-c2ccccc2)cc1[C@H]1CN2CC[C@H]1C[C@@H]2CNS(C)(=O)=O` gave 12-LOX inh inactive.
`CCOC(=O)C1C2NC(=O)N(Cc3ccccc3)C1(C)Oc1c(OC)cccc12` (configuration not stated) gave 12-LOX inh inactive, DT40 TDP1 no CPT inactive, DT40 TDP1 CPT inactive, HT1080 IDH1KD tx inactive, IL-1B inflam inh inactive and HT1080-NT tox inactive.
For Cn1nc(-c2ccc(F)cc2)cc1[C@H]1CN2CC[C@H]1C[C@@H]2CNC(=O)c1ccc2c(c1)OCO2 the results were 12-LOX inh inactive.
COc1ccc(C(c2nnnn2C(C)(C)C)N2CCC3(CC2)C(=O)NCN3c2ccccc2)cc1 (configuration not stated) was read as 12-LOX inh inconclusive, DT40 TDP1 no CPT inconclusive, DT40 TDP1 CPT inconclusive, HT1080 IDH1KD tx inactive, IL-1B inflam inh inactive and HT1080-NT tox inactive.
For CN(C)C(=O)Oc1cccc(NC(=O)c2ccccc2C(F)(F)F)c1 the results were 12-LOX inh inactive, DT40 TDP1 no CPT inactive, DT40 TDP1 CPT inactive, HT1080 IDH1KD tx inactive, IL-1B inflam inh inactive and HT1080-NT tox inactive.
CCCCCN1C(=O)c2cc(OC)ccc2[C@@]2(C(=O)OCC)Cc3cc(Cl)ccc3[C@@H]12 was read as 12-LOX inh inconclusive, DT40 TDP1 no CPT 2.9µM, DT40 TDP1 CPT 3.3µM, HT1080 IDH1KD tx 4.1µM and HT1080-NT tox 2.9µM.
For C=CCNC(=O)c1c(N)n(Cc2ccccc2)c2nc3ccccc3nc12 the results were 12-LOX inh inactive.
`COc1ccc2c(c1)C1(CCN(C(=O)COc3ccccc3)C1)C(=O)N2C` (configuration not stated) gave 12-LOX inh inactive.
For O=c1ccc(-c2cncnc2)c2n1C[C@H]1C[C@@H]2CN(S(=O)(=O)c2ccccc2)C1 the results were 12-LOX inh inactive.
For CCOC(=O)[C@]12Cc3cc4ccccc4cc3[C@H]1N(Cc1ccccc1)C(=O)c1ccccc12 the results were 12-LOX inh inconclusive, DT40 TDP1 no CPT 21µM, DT40 TDP1 CPT 16µM, HT1080 IDH1KD tx 15µM, IL-1B inflam inh -110 and HT1080-NT tox 16µM.
O=C(NCCN1CCOCC1)c1ccc(Cl)nc1Cl was read as 12-LOX inh inactive, DT40 TDP1 no CPT inactive, DT40 TDP1 CPT inactive, HT1080 IDH1KD tx inactive, IL-1B inflam inh inactive and HT1080-NT tox inactive.
For Cc1cc2c(N3CCC(N4C[C@@H]5CCN[C@@H]5C4)CC3)ncnc2s1 the results were 12-LOX inh inactive.
C=CCNC(=O)c1c(N)n(Cc2ccco2)c2nc3ccccc3nc12 was read as 12-LOX inh inconclusive, DT40 TDP1 no CPT 14.6µM, DT40 TDP1 CPT 7.31µM, HT1080 IDH1KD tx inconclusive, IL-1B inflam inh inactive and HT1080-NT tox inconclusive.
For COC1CCC(OC2CC(C3(C)CCC4(CC(O)C(C)C(C(C)/C=C(\C)C(=O)C(C)CC(C)C(=O)O)O4)O3)OC3(OC(C4OC(O)(CO)C(C)CC4C)CC3C)C2C)OC1C (configuration not stated) the results were 12-LOX inh inactive, DT40 TDP1 no CPT 0.15µM, DT40 TDP1 CPT 0.15µM, HT1080 IDH1KD tx 3.7µM, IL-1B inflam inh -54 and HT1080-NT tox 13µM.
`Cc1ccc(C)c(CN2C(=O)c3ccccc3Sc3ccc(C(=O)N4CCC5(CC4)OCCO5)cc32)c1` gave 12-LOX inh inactive, DT40 TDP1 no CPT 21µM and DT40 TDP1 CPT inconclusive.
For C=C[C@H]1CN2CC[C@H]1C[C@@H]2CNC(=O)CSCC(=O)O the results were 12-LOX inh inactive.
Screening CC(=O)N1CCCSC1=Nc1ccccc1 returned 12-LOX inh inactive, DT40 TDP1 no CPT inactive, DT40 TDP1 CPT inactive, HT1080 IDH1KD tx inactive, IL-1B inflam inh inactive and HT1080-NT tox inactive.
For COc1ccccc1-n1c(-c2ccccc2F)nc2ccccc2c1=O the results were 12-LOX inh inactive, DT40 TDP1 no CPT inconclusive, DT40 TDP1 CPT inconclusive, HT1080 IDH1KD tx inactive, IL-1B inflam inh inactive and HT1080-NT tox inactive.
For O=c1[nH]c2ccccc2n1C1CCN(C(c2cccs2)c2nnnn2-c2ccc3c(c2)OCCO3)CC1 (configuration not stated) the results were 12-LOX inh inactive, DT40 TDP1 no CPT 2.3µM, DT40 TDP1 CPT 2.9µM, HT1080 IDH1KD tx 3.3µM, IL-1B inflam inh inactive and HT1080-NT tox inconclusive.
CC(C)C(=O)Nc1ccc([N+](=O)[O-])c(C(F)(F)F)c1 was read as 12-LOX inh inactive, DT40 TDP1 no CPT 13µM, DT40 TDP1 CPT 13µM, HT1080 IDH1KD tx inactive, IL-1B inflam inh inactive and HT1080-NT tox inactive.
For Cc1cccc(CC(=O)N2[C@H]3CC[C@@H]2c2cnc(-c4ccc(F)cc4)nc2C3)c1 the results were 12-LOX inh inactive.
Screening CCOc1ccc(NC(=O)c2cc3c(C)nn(-c4ccccc4)c3s2)cc1 returned 12-LOX inh inactive, DT40 TDP1 no CPT 10.3µM and DT40 TDP1 CPT 20.6µM.
`Cc1cccc(C)c1-n1nnnc1C(c1ccccc1)N1CCC2(CC1)C(=O)NCN2c1ccccc1` (configuration not stated) gave 12-LOX inh inactive, DT40 TDP1 no CPT 20.6µM, DT40 TDP1 CPT 23.1µM, HT1080 IDH1KD tx inconclusive, IL-1B inflam inh inconclusive and HT1080-NT tox inconclusive.
Screening CCCCCCCCCCCCCCCC[N+](C)(C)C returned 12-LOX inh inconclusive, DT40 TDP1 no CPT 1.8µM, DT40 TDP1 CPT 2.3µM, HT1080 IDH1KD tx inconclusive, IL-1B inflam inh inactive and HT1080-NT tox 12µM.
